PAX8 reporter – PAX8 transcriptional activity inhibition; RMG-I TPO-luciferase reporter, SteadyGlo, 24 h; inhibition, % at 12.6 µM; hit rate 1.2% among 360,000;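 active = mean replicate inhibition at least 60% with every replicate also reaching 60%; inconclusive = only one of the two criteria is met; inactive = mean below 60% and not all replicates reaching 60%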;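 note: luciferase light reporting Pax8 driven TPO promoter activity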
EBV LMP1 NFkB – reduces LMP1-driven NF-kappaB luciferase signal; LMP1-induced NF-kappaB luciferase reporter cells, luminescence; inhibition, % at 12.5 µM; hit rate 0.69% among 350,000; in the data active = inhibition above about 41%; inconclusive = no clear call, values can overlap the other calls
TRPM1 prom inh – inhibitors of MITF-driven TRPM1 promoter in melanoma cells; SK-MEL-5 TRPM1 promoter luciferase, 24 h; inhibition, % at 12.5 µM; hit rate 0.83% among 330,000;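 active = mean inhibition across replicates of 60% or more, whatever share of single replicates reaches that level; inconclusive = some that reach 60%, reason not given; inactive = mean inhibition across replicates below 60%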
EWS-Fli inh – inhibitors of EWS/Fli oncoprotein transcriptional activity; A673 NR0B1-luciferase reporter, viability-normalised; inhibition, % at 12.6 µM; hit rate 0.67% among 350,000;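 active = mean inhibition of at least 50% after viability correction, with every replicate also passing that limit; inconclusive = mean reaches 50% but only one of two replicates passes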;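 note: firefly luciferase signal divided by Alamar Blue viability fluorescence both relative to DMSO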
Shn3 3UTR inh – inhibitors of Schnurri-3 3'UTR reporter in osteoblasts. Clone20 osteoblast Shn3 3'UTR firefly luciferase, 24 h. hit rate 0.52% among 360,000. inhibition, % at 12.5 µM. AID 588674;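 active = mean inhibition of at least 75% with every replicate also reaching 75%; inconclusive = mean inhibition at least 75% but some replicate below; inactive = mean inhibition below 75%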
LGR2 inh – Drosophila LGR2 receptor signaling inhibition; hit rate 0.35% among 380,000; AID 720647; HEK293 LGR2, CRE-luciferase, bursicon-stimulated, 4 h; inhibition, % at 9.99 µM;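 active = drop in luminescence signal, shown as inhibition above about 50% in the replicate tests, limit read from the data, passing the limit was not always enough; inconclusive = probably only some replicates passing the limit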;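 note: agonist challenge used bursicon conditioned medium at about half maximal strength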
Numbers stand for hits; 0 = inactive; ? = inconclusive; - = no result shown. This is a sample that favours compounds with a hit; in the whole collection about 2.2% have one here.

SMILES	PAX8 reporter	EBV LMP1 NFkB	TRPM1 prom inh	EWS-Fli inh	Shn3 3UTR inh	LGR2 inh
CC[C@H](C)[C@@H]1NC(=O)CNC(=O)c2csc(n2)[C@H](C(C)(C)O)OC(=O)C(C)(C)[C@H](CCCC(C)(Cl)Cl)OC(=O)c2csc1n2	102	-	-	0	0	-
CCN(CC)C(=O)c1ccc(NC(=O)c2cccc(C(F)(F)F)c2)cc1	0	0	0	0	0	0
CN1C(=O)/C(=C/C=C/c2ccco2)C(=O)NC1=S	0	0	0	0	0	0
O=C(Cc1ccncc1)N1CCCCN2[C@H](C1)[C@H](c1ccc(C#CC3(O)CCCC3)cc1)[C@@H]2CO	0	-	-	-	-	0
C=C1[C@@H](C)[C@H]2[C@H](Cc3ccccc3)NC(=O)[C@]23OC(=O)/C=C/[C@H](O)CCC[C@@H](C)C/C=C/[C@H]3[C@@H]1O	74	0	0	0	0	0
COC(=O)[C@@H]1[C@@H](CO)[C@@H]2Cn3c(cccc3=O)[C@H]1N2Cc1nccs1	0	-	-	0	-	0
COc1ccc(C(c2nnnn2Cc2ccccc2)N2CCC(n3c(=O)[nH]c4ccccc43)CC2)cc1 (configuration not stated)	89	-	-	0	0	0
O=C(Cc1ccccn1)N1CCCCN2[C@H](CO)[C@@H](c3ccc(C#Cc4ccccc4)cc3)[C@H]2C1	0	-	-	0	-	0
COC(=O)C1=C(c2cccc(OCc3ccccc3)c2)C[C@@H]2CC[C@H]1N2C(=O)NCc1cc(C)oc1C(F)(F)F	63	0	0	0	0	0
O=C(O)[C@@H]1[C@@H](CO)[C@@H]2Cn3c(ccc(-c4ccccc4)c3=O)[C@H]1N2S(=O)(=O)c1ccccc1F	0	-	-	0	-	0
O=C(Cc1cccnc1)N1CCCCN2[C@H](CO)[C@@H](c3ccc(C#CC4CC4)cc3)[C@H]2C1	0	-	-	0	-	-
COC(=O)[C@H]1[C@H](CO)[C@H]2Cn3c(ccc(C4=CCCC4)c3=O)[C@@H]1N2CC1CCCC1	-	-	-	0	-	0
CCOC(=O)[C@]12Cc3cc(Cl)ccc3[C@H]1N(C1CCCCC1)C(=O)c1cc(OC)ccc12	105	-	-	68	-	101
N#Cc1cn(C2OC(CO)C(O)C2O)c2ncnc(N)c12 (configuration not stated)	96	0	0	0	0	94
O/N=C/c1c[nH]c2ccccc12	-	0	0	-	0	-
COC(=O)[C@@H]1[C@@H](CO)[C@@H]2Cn3c(ccc(-c4cccc(OC)c4)c3=O)[C@H]1N2C(=O)c1cnccn1	0	-	-	0	-	0
COc1cc2c(cc1/C=C/[N+](=O)[O-])OCO2	0	0	79	0	0	103
O=c1[nH]c2ccccc2n1C1CCN(C(CCc2ccccc2)c2nnnn2Cc2ccccc2)CC1 (configuration not stated)	108	-	-	0	85	99
Cc1ccc(OCCOc2cccc(C=C3C(=O)NC(=O)NC3=O)c2)c(C)c1	0	45	0	?	0	77
Cc1ccsc1/C=C1\C(=O)NC(=S)N(C)C1=O	0	0	70	0	0	0
OC[C@H]1Nc2ccc(C#Cc3cccnc3)cc2[C@H]2NCC[C@H]21	-	-	-	0	-	0
O=C(O)CCCOc1ccc(Cl)cc1Cl	0	59	0	0	0	-
COC(=O)[C@H]1[C@H](CO)[C@H]2Cn3c(ccc(C4=CCCC4)c3=O)[C@@H]1N2Cc1ccccn1	-	-	-	0	-	0
CC(=O)c1ccc2c(c1)C1C(Cl)C(Sc3ccccc3[N+](=O)[O-])CC1C(c1ccccc1[N+](=O)[O-])N2 (configuration not stated)	63	0	0	-	0	-
C/C(=C\c1ccc(N(C)C)cc1)[N+](=O)[O-]	-	0	80	52	0	96
SMILES	PAX8 reporter	EBV LMP1 NFkB	TRPM1 prom inh	EWS-Fli inh	Shn3 3UTR inh	LGR2 inh
CN1CCN(c2ccc(S(C)(=O)=O)cc2[N+](=O)[O-])CC1	0	0	0	0	0	0
O=C(O)C[C@@H]1CC[C@H]2NC[C@H](O)COC[C@@H]2O1	0	-	-	0	-	0
COC(=O)C1=C(c2ccc(OCc3ccccc3)cc2)C[C@@H]2CC[C@H]1N2C(=O)NCc1ccc(C(C)(C)C)cc1	86	0	-	0	?	0
COC(=O)C1=C(c2ccc(OCc3ccccc3)cc2)C[C@@H]2CC[C@H]1N2C(=O)NCc1ccc([N+](=O)[O-])cc1	68	0	0	0	0	0
CCOC(=O)[C@]12Cc3cc(C)ccc3[C@H]1N(C1CCCCC1)C(=O)c1ccccc12	86	-	-	0	-	64
COC(=O)[C@H]1[C@H](CO)[C@H]2Cn3c(ccc(-c4ccccc4)c3=O)[C@@H]1N2CC1CC1	-	-	-	0	-	0
CC=Cc1ccc2n(c1=O)C[C@@H]1[C@@H](CO)[C@H](C(=O)OC)[C@H]2N1S(=O)(=O)c1cccc(C)c1 (mixture of isomers)	-	-	-	0	-	0
Cc1cc([N+](=O)[O-])c(Cl)cc1NC(=O)C(C)C	0	0	0	-	0	0
O=C(Cc1ccncc1)N1CCCCN2[C@H](CO)[C@H](c3ccc(C#Cc4ccccc4F)cc3)[C@H]2C1	0	-	-	0	-	0
COc1cccc(-c2ccc([C@H]3[C@@H](CO)N4CCCCN(C(=O)Cc5ccncc5)C[C@H]34)cc2)c1	0	-	-	-	-	0
CNc1ccc2nc3ccccc3[n+](C)c2c1	65	0	72	0	0	0
CC=Cc1ccc2n(c1=O)C[C@H]1[C@H](CO)[C@@H](C(=O)N(C)C)N[C@@H]21 (mixture of isomers)	0	-	-	0	-	0
CCOC(=O)CC(NC(=O)C(Cc1ccc(N(CCCl)CCCl)cc1)NC(C)=O)C(=O)OCC (configuration not stated)	0	55	0	68	0	0
CSCCC(c1nnnn1C1CCCC1)N1CCC(n2c(=O)[nH]c3ccccc32)CC1 (configuration not stated)	0	-	-	0	0	0
Cc1ccc(C(=O)N[C@@H](C)CN2C3=NC[C@@H](Cc4ccccc4)N3C[C@H]2Cc2ccc(O)cc2)cc1Br	111	-	-	0	-	0
CCOC(=O)[C@]12Cc3c(cc(OC)c(OC)c3OC)[C@H]1N(C1CCCCC1)C(=O)c1ccccc12	89	-	-	0	-	?
COC(=O)[C@H]1[C@H](CO)[C@H]2Cn3c(ccc(-c4ccccc4)c3=O)[C@@H]1N2C(=O)c1ccccc1F	-	-	-	0	-	0
CC(=O)O[C@H]1[C@H]2O[C@]23[C@@H]2CC[C@]4(O)C[C@@H](O)CC[C@]4(C)C2CC[C@]3(C)[C@H]1c1ccc(=O)oc1 (some centres not stated)	-	49	79	-	0	-
Cc1nc2c(=O)n(C)c(=O)nc-2n(C)n1	-	91	110	-	98	-
NC(=Nc1ccccc1)NN=Cc1c[nH]c2ccccc12	0	0	88	0	0	0
O=C(Cc1ccccn1)N1CC2(C1)[C@H](c1ccccc1)[C@@H](CO)N2Cc1ccccn1	0	-	-	0	-	0

Bioassay records deposited in PubChem BioAssay by Broad Institute.
